Hits are enriched below; roughly 18% of the tested compounds scored in any of these assays.
DT40 TDP1 no CPT – qHTS for Inhibitors of human tyrosyl-DNA phosphodiesterase 1 (TDP1): qHTS in cells in absence of CPT. DT40 Tdp1-/- hTDP1 cells, no CPT, ATP luminescence, 48 h. Potency, µM (highest dose often 46.2 µM), without a hit: at the highest dose activity change, negative = growth inhibition, hits mostly inhibitors. 420,000 tested, 15% active; note: potency is the fitted concentration of half-maximal effect; % is set by controls: 0 for no effect and ±100 for the full control effect; nearly all actives have a fitted effect of over 55% in size
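Chicken DT40 Tdp1-/- cells stably complemented with human TDP1 were seeded at 400 cells/well with DMSO in place of 20 nM camptothecin. After compound pinning, cells grew at least 48 hr at 37 °C; viability read by CellTiter-Glo luminescence.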
TGFb inhibitor – TGF-b pathway inhibition | Potency, µM (doses to about 46.1 µM), for inactives: top-dose activity, negative = inhibition, hits mostly inhibitors | 410,000 tested, 1.2% active | HepG2 CAGA-GFP TGF-b/SMAD3 reporter, GFP fluorescence, 18 h; TGF-beta stimulated, 500 pg/mL final; note: potency is the fitted concentration of half-maximal effect; % is set by controls: 0 for no effect and ±100 for the full control effect; nearly all actives have a fitted effect of over 65% in size
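Per well, imaged GFP fluorescence of HEPG2 CAGA-GFP cells gives the signal; cells get compound, then TGF-beta (500 pg/mL final), 18 h at 37 degrees C; %Activity versus -TGF-beta and +DMSO controls.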
DT40 TDP1 CPT – growth inhibition of DT40 Tdp1-/-;hTDP1 cells with camptothecin (screen for TDP1 inhibitors); chicken DT40 Tdp1-/-;hTDP1 cells + 20 nM CPT, ATP luminescence, 48 h; Potency, µM (highest dose often 46.2 µM), for the others: at the top dose activity change, negative = growth inhibition, most hits filed as inhibitors; 420,000 tested, 12% active; AID 686979; note: potency is the fitted concentration of half-maximal effect; % is set by controls: 0 for no effect and ±100 for the full control effect; nearly all actives have a fitted effect of over 55% in size
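Chicken DT40 Tdp1-/- cells complemented with human TDP1, 400 cells/well, exposed to compounds plus 20 nM camptothecin for at least 48 h at 37 C; viability read as ATP content by CellTiter-Glo luminescence.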
IL-1B inflam inh – inflammasome signaling inhibition, IL-1 beta readout | THP-1 LPS/ATP IL-1B secretion, AlphaLISA, 16 h; active compounds read low | activity change, % at 57.5 µM | 360,000 tested, 4.7% active | AID 743279; in the data active = activity change below about -50%; inconclusive = mostly about -30% to -49%; note: % is set by controls: 0 for no effect and ±100 for the full control effect
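Secreted IL-1B measured by AlphaLISA bead assay after 16 h compound exposure of THP-1 cells; compounds (final up to 57.5 uM) added 1 h before LPS (250 ng/mL) and ATP (1.25 mM) stimulation; lower signal means less secretion.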
HepG2 viability – kills HepG2 cells in TGF-b inhibitor counter-screen; HepG2 CAGA-GFP viability, ATP luminescence, 18 h; AID 588856; 410,000 tested, 0.76% active; Potency, µM (highest dose often 46.1 µM), inactives show at the top dose activity change, negative = cytotoxicity, usual class: cytotoxic; note: potency is the fitted concentration of half-maximal effect
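HepG2 CAGA-GFP cells (1000/well, DMEM with 1% FBS) received compound, then TGF-beta at 500 pg/mL final, and were incubated 18 hours at 37 degrees C. Viability was read by CellTiter-Glo luminescence. Media-only wells were set as complete cell-killing and DMSO as no toxicity.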
TDP1 inh – TDP1 (human) enzyme inhibition. Q9NUW8. recombinant TDP1, AlphaScreen DNA substrate cleavage. Potency, µM (highest dose often 130 µM), for inactives: at the top dose activity change, negative = inhibition, hits mostly inhibitors. 350,000 tested, 0.28% active. AID 485290; note: potency is the fitted concentration of half-maximal effect; % is set by controls: 0 for no effect and ±100 for the full control effect; nearly all actives have a fitted effect of over 40% in size
Target sequence (Q9NUW8 whole entry, looked up): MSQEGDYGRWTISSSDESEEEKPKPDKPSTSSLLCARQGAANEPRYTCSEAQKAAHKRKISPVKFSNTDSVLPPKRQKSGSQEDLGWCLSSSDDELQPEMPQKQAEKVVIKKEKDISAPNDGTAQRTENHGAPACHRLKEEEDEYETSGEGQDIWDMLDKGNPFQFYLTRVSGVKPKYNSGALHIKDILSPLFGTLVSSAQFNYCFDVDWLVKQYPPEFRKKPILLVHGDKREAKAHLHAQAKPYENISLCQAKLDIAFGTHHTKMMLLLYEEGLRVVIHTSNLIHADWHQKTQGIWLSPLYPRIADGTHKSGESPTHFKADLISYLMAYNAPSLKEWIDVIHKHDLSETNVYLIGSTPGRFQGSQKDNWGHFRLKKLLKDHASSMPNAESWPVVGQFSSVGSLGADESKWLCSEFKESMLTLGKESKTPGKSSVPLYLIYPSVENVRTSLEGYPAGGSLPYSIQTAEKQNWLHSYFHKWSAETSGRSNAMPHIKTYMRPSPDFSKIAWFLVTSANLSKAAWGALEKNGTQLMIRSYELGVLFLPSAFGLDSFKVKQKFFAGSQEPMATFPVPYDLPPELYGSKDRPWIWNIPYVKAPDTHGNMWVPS
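Tdp1 1 nM final; 15 min RT w/ cpd; substrate 15 nM, 5 min; beads 10 ug/ml, 10 min; AlphaScreen read. Neg ctrl: no enzyme.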
The depositor's hits bear a star; [ ] = another dose, or the depositor's remark. Unless noted, calls come from the whole dose curve; as a rule, active = well fitted curve in the direction sought with a large enough effect; inconclusive = small, poorly fitted or top-dose-only effect, or another doubt; inactive = no such curve, though single readings can be large; an effect the other way counts as inactive or inconclusive.

What do the screens show for `COc1ccccc1C(CCN(Cc1ccccc1)C(C)=O)c1ccco1` (centres undefined)?
DT40 TDP1 no CPT: 16µM*; TGFb inhibitor: -17%; DT40 TDP1 CPT: inconclusive; IL-1B inflam inh: -17; HepG2 viability: 17%; TDP1 inh: 12%

Results for CCOC(=O)NC(=O)CSc1ccc(S(=O)(=O)N(C)C2CCCCC2)cn1 ?
DT40 TDP1 no CPT: -28%; TGFb inhibitor: -23%; DT40 TDP1 CPT: -23%; IL-1B inflam inh: -1; HepG2 viability: -13%; TDP1 inh: 0%[56.1 µM]

Results for COC(=O)CN1C(=O)[C@@H]2[C@H](C1=O)[C@@H]1CC(C(=O)OC)=C[C@@H](C(=O)OC)C3C1=C(C(=O)[C@@]3(C)NC(=O)c1ccccc1)[C@@H]2C (some centres undefined) ?
TGFb inhibitor: -13%; HepG2 viability: 5%; TDP1 inh: 10%

What do the screens show for `Cc1[nH]c2ccccc2c1/C=N/NC(=S)NCc1ccccc1`?
DT40 TDP1 no CPT: inconclusive; TGFb inhibitor: 13µM*; DT40 TDP1 CPT: inconclusive; IL-1B inflam inh: 15; HepG2 viability: -52%; TDP1 inh: 6%

How did CC(=O)c1ccc(NC(=O)Cn2cnc(S(=O)(=O)N3CCC(C)CC3)c2)cc1 do in these assays?
DT40 TDP1 no CPT: -29%; TGFb inhibitor: 3%; DT40 TDP1 CPT: inconclusive; IL-1B inflam inh: 21; HepG2 viability: -1%; TDP1 inh: -11%

Results for CCOc1ccccc1N1CC(C(=O)N2CCOCC2)CC1=O (centres undefined) ?
DT40 TDP1 no CPT: 3%; TGFb inhibitor: -2%; DT40 TDP1 CPT: 10%; IL-1B inflam inh: 26; HepG2 viability: -16%; TDP1 inh: 6%[0.0935 µM]

Results for Cc1cccc(OCC(=O)N(Cc2ccc(N(C)C)cc2)C2CCS(=O)(=O)C2)c1 (centres undefined) ?
DT40 TDP1 no CPT: -17%; TGFb inhibitor: 12%; DT40 TDP1 CPT: -13%; IL-1B inflam inh: -50*; HepG2 viability: 29%; TDP1 inh: 4%

Results for O=C(C[n+]1ccn(CCCNP2(=O)C=C(c3ccccc3)OC(c3ccccc3)=C2)c1)c1cccs1 ?
DT40 TDP1 no CPT: -20%; TGFb inhibitor: 1%; DT40 TDP1 CPT: 15µM*; IL-1B inflam inh: inconclusive; HepG2 viability: -4%; TDP1 inh: 5%

What do the screens show for `C[C@@H](Cc1ccccc1)Nc1ncnc2c1ncn2[C@@H]1O[C@H](CO)[C@@H](O)[C@H]1O`?
DT40 TDP1 no CPT: -29%; DT40 TDP1 CPT: 4%; TDP1 inh: 1%

How did Cc1ccc(C(=O)CSc2nnc(COc3cccc4cccnc34)o2)cc1 do in these assays?
DT40 TDP1 no CPT: 23µM*; TGFb inhibitor: inconclusive; DT40 TDP1 CPT: 10µM*; IL-1B inflam inh: inconclusive; HepG2 viability: -7%; TDP1 inh: 7%

Results for Cc1ccc(Nc2nc(N)nc(CCl)n2)cc1 ?
DT40 TDP1 no CPT: inconclusive; TGFb inhibitor: inconclusive; DT40 TDP1 CPT: 16µM*; HepG2 viability: -23%

Results for Cc1cccc(N2CCN(c3ccc4cc(S(=O)(=O)N5CCCCC5)ccc4n3)CC2)c1C ?
DT40 TDP1 no CPT: 12µM*; TGFb inhibitor: 7%; DT40 TDP1 CPT: 12µM*; IL-1B inflam inh: 43; HepG2 viability: -6%; TDP1 inh: -2%

Results for CC12CCC(C(=O)N(CSC(=S)N/N=C\c3ccccc3Cl)C1=O)C2(C)C (centres undefined) ?
DT40 TDP1 no CPT: inconclusive; TGFb inhibitor: -12%; DT40 TDP1 CPT: -11%; IL-1B inflam inh: 6; HepG2 viability: -3%; TDP1 inh: -2%

What do the screens show for `Cc1ccc(NC(=O)CN(C)C(=O)C2CC(=O)N(Cc3ccccc3)C2)cc1` (centres undefined)?
DT40 TDP1 no CPT: 9%; TGFb inhibitor: 6%; DT40 TDP1 CPT: -5%; IL-1B inflam inh: 16; HepG2 viability: 0%; TDP1 inh: 2%

Results for C=C(C)CC1N(c2cccc(OC)c2)C(=O)C2C(C(=O)O)C3C=CC21O3 (centres undefined) ?
DT40 TDP1 no CPT: 3%; TGFb inhibitor: -16%; DT40 TDP1 CPT: 5%; IL-1B inflam inh: 14; HepG2 viability: -9%; TDP1 inh: 3%

What do the screens show for `Cc1cccc(N=C2NC(=O)C(CO)(CO)S2)c1`?
DT40 TDP1 no CPT: 9%; TGFb inhibitor: inconclusive; DT40 TDP1 CPT: 8%; IL-1B inflam inh: 11; HepG2 viability: 15%

Results for CCC(=O)N1CCC1(C)C(=O)Nc1cccc(OC)c1OC (centres undefined) ?
DT40 TDP1 no CPT: -9%; TGFb inhibitor: -1%; DT40 TDP1 CPT: -1%; IL-1B inflam inh: -4; HepG2 viability: 0%

What do the screens show for `CC(NC(C(=O)c1ccccc1)c1ccccc1)c1ccccc1` (centres undefined)?
DT40 TDP1 no CPT: -14%; TGFb inhibitor: 6%; DT40 TDP1 CPT: 4%; IL-1B inflam inh: -20; HepG2 viability: -12%

What do the screens show for `Cc1cccc(CSc2nnc(CCCCCNC(=O)OC(C)(C)C)o2)c1`?
DT40 TDP1 no CPT: 16µM*; TGFb inhibitor: inconclusive; DT40 TDP1 CPT: inconclusive; IL-1B inflam inh: 15; HepG2 viability: -36%; TDP1 inh: 1%

Results for Cc1cccc(N2CCN(C(=O)c3c(-c4ccccc4)noc3C)CC2)c1C ?
DT40 TDP1 no CPT: 1.5µM*; TGFb inhibitor: inconclusive; DT40 TDP1 CPT: 2.9µM*; IL-1B inflam inh: 32; HepG2 viability: -9%; TDP1 inh: 0%

Results for CSc1ccc(CCNC(=O)C2CCN(c3nc4ccccc4nc3C(F)(F)F)CC2)cc1 ?
DT40 TDP1 no CPT: 12µM*; TGFb inhibitor: inconclusive; DT40 TDP1 CPT: 15µM*; HepG2 viability: -21%; TDP1 inh: -3%

How did COCCN(C(=O)COC(=O)c1sccc1C)c1c(N)n(Cc2ccccc2)c(=O)[nH]c1=O do in these assays?
DT40 TDP1 no CPT: 4%; TGFb inhibitor: -16%; DT40 TDP1 CPT: 11%; IL-1B inflam inh: 0; HepG2 viability: -20%; TDP1 inh: 3%

How did CCc1nc2ccc(C(=O)Nc3cccc(OCC(=O)N(C)C)c3)cn2c1N(CC)CCN(C)C do in these assays?
DT40 TDP1 no CPT: 9%; TGFb inhibitor: -11%; DT40 TDP1 CPT: 10%; IL-1B inflam inh: 9; HepG2 viability: 0%

Results for O=C(NC(=S)Nc1cccc(Cl)c1N1CCOCC1)c1cccs1 ?
DT40 TDP1 no CPT: 26µM*; TGFb inhibitor: -38%; DT40 TDP1 CPT: inconclusive; IL-1B inflam inh: 2; HepG2 viability: -5%; TDP1 inh: 4%

How did CCOC(=O)C1CCCN(S(=O)(=O)CCNC(=O)c2ccc3c(c2)OCO3)C1 (centres undefined) do in these assays?
DT40 TDP1 no CPT: -6%; TGFb inhibitor: 6%; DT40 TDP1 CPT: -1%; IL-1B inflam inh: -73*; HepG2 viability: 10%; TDP1 inh: 7%

Screening data deposited in PubChem by National Center for Advancing Translational Sciences (NCATS).
